# Laboratory results: PubChem BioAssay AID720526 (National Center for Advancing Translational Sciences (NCATS), 2013)
# Inconclusive results are not listed. Values without a mark were called inactive. Active and inactive are the calls of the source. The call rests on the fitted dose curve; in most records, active means well fitted activation curve with a large enough effect; inconclusive means small, poorly fitted or top-dose-only effect; inactive means no such curve, though single readings can be large or run the other way.
# Experiment: qHTS Assay for NPC1 Promoter Activators: Hit Validation Using Renila Luciferase Read-Out for NPC1; on activity change, positive = activation: % of control where 0% means no effect
# Settings: Huh7 NPC1 promoter-luciferase reporter, luminescence, 24 h; series mostly up to 76.9 µM; activity change, positive = activation: at the top concentration
# Procedure, shortened: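 Huh7 cells stably carrying NPC promoter-luciferase reporter, exposed to compound for 24 h at 37 deg C. Luminescence read 10 min after adding luciferase detection reagent at room temperature.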
# Potency means the concentration at half of the fitted maximal effect.
SMILES,"activity change, positive = activation [%]",Potency
O=C(CSc1ncccn1)Nc1cccc2ccccc12,10.9,
C=CCn1c(C)nnc1SCC(=O)Nc1nccs1,6.19,
Cc1cccc(NC(=O)CSc2nc3ccccc3o2)c1,-16.9,
Cc1csc(NC(=O)CSc2nnc(-c3ccncc3)o2)n1,-30.8,
COCCNC(=O)Cn1nc(-c2ccccc2)c2ccccc2c1=O,1.18,
CCOC(=O)C1(Cc2cccc(Cl)c2)CCCN(C(=O)CCSC)C1 (stereo not drawn),-3,
COc1ccc(OC)c(S(=O)(=O)N2CCN3CCCC3C2)c1 (stereo not drawn),,32.8 µM (active)
CCCc1cc(C(=O)Nc2ccccc2SC)no1,-2.99,
CCC1CCCCN1CCCNC(=O)c1ccc2nc(N3CCCCC3)sc2c1 (stereo not drawn),-32.3,
C=CCOC(=O)N1CCN(c2cccc(C(F)(F)F)c2)CC1,-3.15,
Nc1c(N(CCO)C(=O)/C=C/c2ccco2)c(=O)[nH]c(=O)n1Cc1ccccc1,13.3,
Cn1c(CCN2CCN(c3ccccc3)CC2)nc2cc(NC(=O)c3ccco3)ccc21,-43.4,
O=C(CCc1cccc(Cl)c1)NC1CCCN(Cc2ccccc2F)C1 (stereo not drawn),8.73,
Nc1ccccc1C(=O)N/N=C1/C2CN3CCN(C2)CC1(Cc1ccccc1)C3,-10.4,
COCCNC(=O)CN1C(=O)NC(c2ccccc2)(c2ccccc2)C1=O,3.54,
CC(=O)NC(=S)Nc1ccc2oc(-c3cc(F)c(F)cc3Cl)nc2c1,4.45,
Cc1ccc(C2C3=C(CC(C)(C)CC3=O)N(CCN3CCOCC3)C3=C2C(=O)CC(C)(C)C3)cc1,,16.4 µM (active)
Cc1cccc(C)c1NC(=O)Nc1cccs1,-0.0994,
O=C(NCCc1c[nH]c2ccccc12)C(=O)NCC(c1ccco1)N1CCN(c2ccccc2F)CC1 (stereo not drawn),-31.8,

SMILES,"activity change, positive = activation [%]",Potency
COc1ccc(-c2csc(Nc3ncccn3)n2)cc1C,5.9,
Cc1ccc2nc(NC(=O)CCn3cccc3)sc2c1,16.6,
O=C(N/N=C/c1ccc(-c2ccc(Br)cc2)o1)c1ccc2c(c1)OCO2,12.9,
COc1ccc(-n2cc(-c3ccc(Cl)cc3)[nH]c2=S)cc1,0.504,
O=C(CCNC(=O)c1ccc(Br)o1)NCc1ccc(Cl)cc1,2.26,
COc1ccc(S(=O)(=O)NC(C(=O)NCCc2ccccn2)C(C)C)cc1 (stereo not drawn),-2.89,
COc1ccc(C(=O)OCC(=O)N2CCCC2=O)c(OC)c1,-4.88,
CC1CCc2sc(C(=O)NNC(=S)NC3CC3)cc2C1 (stereo not drawn),-42.4,
O=C(/C=C/c1ccco1)NCC1OCCc2ccccc21 (stereo not drawn),11.3,
COC(=O)Nc1nc2ccc(Br)cc2s1,17.5,
Cc1ccc(S(=O)(=O)/N=C2\C=C(Nc3cccc(C(=O)O)c3)C(=O)c3ccccc32)cc1,-88,
CC(C)(C)C(=O)NC(=S)Nc1ccccc1F,-37,
COc1ccc(NC(=O)CCCN2C(=O)C(c3ccccc3)Oc3cccnc32)cc1OC (stereo not drawn),-18.8,
COc1ccc(NC(=O)CSc2ccc([N+](=O)[O-])cc2)cc1S(=O)(=O)N1CCOCC1,7.39,
NC(=O)COC(=O)c1ccc2noc(-c3ccccc3)c2c1,0.358,
S=C1NCN(CCc2ccccc2)CN1Cc1ccccc1,11.3,
CN(C)/C=N/c1c(C#N)cnn1-c1nc2ccccc2s1,-0.131,
CCCCCCC(=O)Nc1ccc(C(=O)N/N=C/c2cccnc2)cc1,-21.7,
CN(C)C(=O)[C@H]1C[C@H]1[C@@H](O)[C@H](CO)NC(=O)[C@H](COCc1ccccc1)NC(=O)OC(C)(C)C,-35.3,
